Test results from PubChem BioAssay AID1861 (The Scripps Research Institute Molecular Screening Center, 2009).
The campaign covered roughly 290,000 compounds. About 3,100 (1.1%) were called active. Rule as the data show it: active = inhibition above about 16% (passing the limit was not always enough); inactive = the rest. Many of the other results were omitted from the sample, so actives are more common in it than they were.

Target: Neuropeptides B/W receptor type 1 (Homo sapiens) (UniProt P48145)
Sequence (P48145 whole entry, looked up): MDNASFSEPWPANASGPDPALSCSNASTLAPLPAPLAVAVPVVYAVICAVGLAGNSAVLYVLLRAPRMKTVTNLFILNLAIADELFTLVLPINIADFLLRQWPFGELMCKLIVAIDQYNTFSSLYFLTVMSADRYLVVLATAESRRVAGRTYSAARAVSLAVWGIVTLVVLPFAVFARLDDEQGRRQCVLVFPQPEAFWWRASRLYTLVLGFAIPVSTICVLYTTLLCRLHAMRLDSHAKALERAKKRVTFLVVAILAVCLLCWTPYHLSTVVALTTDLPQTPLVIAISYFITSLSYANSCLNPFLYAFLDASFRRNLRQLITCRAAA
Test: GPR7 receptor antagonists, primary screen, cell-based, fluorescence, single concentration (AID 1861);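 also: cells stimulated with the agonist NPW; 0% = agonist with vehicle and 100% = vehicle without agonist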
Settings: GPR7-expressing cells, fluorescence antagonist assay; at 4.4 µM; stronger effect = higher value

| SMILES | inhibition |
| --- | --- |
| O=C(CCSc1ccccc1)N1CCN(c2ccccc2F)CC1 | 1.08% (inactive) |
| Cc1cc(Cl)ccc1OCCCC(=O)NCc1ccncc1 | 2.96% (inactive) |
| COc1ccccc1C(c1nnnn1C(C)(C)C)N1CCN(Cc2ccccc2)CC1 (stereo unspecified) | 10.7% (inactive) |
| Cc1ccc(F)cc1NC(=O)c1ccc2c(c1)OCO2 | -15.9% (inactive) |
| CCCC(=O)Nc1nc2ccc(NC(=O)c3c(F)c(F)c(OC)c(F)c3F)cc2s1 | 36.2% (active) |
| COc1ccccc1CC(=O)NCCc1c[nH]c2ccccc12 | -0.98% (inactive) |
| CCCCOC(=O)Cn1c(=N)n(CCN(CC)CC)c2ccccc21 | 2.44% (inactive) |
| COc1ccccc1N(C(=O)Cn1nnc2ccccc21)C(C(=O)NCc1ccco1)c1ccc(C)o1 (stereo unspecified) | 27% (active) |
| Cc1cc(C(=O)COC(=O)c2cccs2)c(C)n1-c1c(C)n(C)n(-c2ccccc2)c1=O | -14.8% (inactive) |
| CC(=O)c1cccc(NC(=O)c2ccncc2)c1 | -7.93% (inactive) |
| COC(=O)c1ccc(N2CCOCC2)c(NC(=O)c2ccc3c(c2)OCCO3)c1 | -10.5% (inactive) |
| Cc1cccc(N2CCN(C(=O)COCc3cc(-c4ccc5c(c4)OCO5)on3)CC2)c1C | 14% (inactive) |
| COc1ccc(C2CC(c3ccccc3)Nc3ncnn32)cc1 (stereo unspecified) | 12.2% (inactive) |
| Cc1nc2ccc(S(=O)(=O)N(C)CC(=O)NC(C)c3ccccc3)cc2s1 (stereo unspecified) | 2.55% (inactive) |
| Cc1ccc(NC2=C(Cl)C(=O)OC2OC(=O)c2ccccc2C)cc1 (stereo unspecified) | 36.4% (active) |
| CCc1cccc(C)c1NS(=O)(=O)c1c(C)nc2sccn2c1=O | -6.98% (inactive) |
| Cc1cccc(NC(=O)C(C)SCc2ccccc2)c1 (stereo unspecified) | -8.07% (inactive) |
| COCCOC1CCN(C(=O)c2ccc(OC)c(OC3CCN(C(C)C)CC3)c2)CC1 | -13.7% (inactive) |
| CC(=O)Nc1cccc(Nc2nc(-c3cccs3)nc3ccccc23)c1 | -8.63% (inactive) |
| Cc1cnc(CN(C)C(=O)C2CCC(=O)N(CCc3cccc(F)c3)C2)[nH]1 (stereo unspecified) | -18.8% (inactive) |
| Oc1ccccc1N1CCN(c2ncnc3sc(-c4ccccc4)cc23)CC1 | -12.8% (inactive) |

| SMILES | inhibition |
| --- | --- |
| COc1ccc(C(CCNCc2ccccc2F)c2ccc(F)cc2)cc1 (stereo unspecified) | 27.6% (active) |
| CCN1CCN(c2ccc(S(=O)(=O)N3CCCCC3)cc2NC(=O)Cc2c(Cl)cccc2Cl)CC1 | 1.74% (inactive) |
| Cc1ccc(S(=O)(=O)n2cnc3ccccc32)c(C)c1 | 35.5% (active) |
| CN(C)CCCN(C(=O)c1ccc(S(=O)(=O)N2CCCc3ccccc32)cc1)c1nc2ccc(F)cc2s1 | 41.8% (active) |
| O=C(COC(=O)c1ccc(F)cc1)NCCCc1ccccc1 | 12.2% (inactive) |
| O=C(OC1CCOC1=O)c1ccc(-c2nc3ccccc3s2)s1 (stereo unspecified) | 13.3% (active) |
| CCOc1ccc(NC(=O)CCNC(=O)c2ccc(Br)cc2)cc1 | -13.4% (inactive) |
| CC1C(=O)Nc2ccccc2N1C(=O)c1ccc(F)cc1F (stereo unspecified) | -4.79% (inactive) |
| CC(=O)N1c2ccc(S(=O)(=O)N3CCCC(C(=O)Nc4cccc(Cl)c4)C3)cc2CC1C (stereo unspecified) | 2.68% (inactive) |
| COc1ccc(C)cc1NC(=O)NCc1ccccn1 | -18.5% (inactive) |
| Nc1ccn(C2CC(O)C(CO)O2)c(=O)n1 (stereo unspecified) | -7.05% (inactive) |
| CN(c1cccc(NC(=O)Nc2ccc(Cl)cc2)c1)S(C)(=O)=O | 35.6% (active) |
| CN(c1ccc(C(=O)NCCC2=CCCCC2)cc1)S(C)(=O)=O | 10.7% (inactive) |
| Cc1cc(S(=O)(=O)c2cc3ccc(O)c(C)c3oc2=O)ccc1F | -15% (inactive) |
| CN(C)CCCNC(=S)N1CCN(c2nc(-c3ccccc3)cs2)CC1 | 5.73% (inactive) |
| CC(=O)Oc1ccc2c(=O)oc(-c3ccc([N+](=O)[O-])cc3)nc2c1 | -20.8% (inactive) |
| CCc1nc(Nc2ccc(NC(C)=O)cc2)c2oc3ccccc3c2n1 | -6.65% (inactive) |
| O=C(CCc1ccccc1)Nc1ccc(NC(=O)C2CC2)nc1 | 34% (active) |
| Cc1cccc(N2CCN(C(=O)c3cc4c(=O)[nH]c5ccccc5c4n3C)CC2)c1C | -11.3% (inactive) |
| O=C(NCc1ccco1)c1nc2ncccn2n1 | -0.52% (inactive) |
| COc1ccc(C(=O)NC(C)c2nccs2)cc1OC1CCN(C(C)C)CC1 (stereo unspecified) | -9.73% (inactive) |

| SMILES | inhibition |
| --- | --- |
| CC(=O)NCCC(=O)Nc1cc(S(=O)(=O)N2CCCCC2)ccc1Oc1cccc(C)c1 | 9.48% (inactive) |
| CC(=O)OC(C(=O)NC1CCCCC1)c1ccccc1 (stereo unspecified) | -8.98% (inactive) |
| CCOC(=O)C1Sc2[nH]c(=O)sc2C(c2ccc(Cl)cc2)C1C(=O)OCC (stereo unspecified) | -3.9% (inactive) |
| CC1CCCCN1CC(=O)NCc1ccc2c(c1)OCO2 (stereo unspecified) | -3.99% (inactive) |
| CN1C/C(=C/c2cccs2)C(=O)/C(=C\c2cccs2)C1 | -7.39% (inactive) |
| O=C(CSCc1ccc([N+](=O)[O-])cc1)NCCSCc1ccccc1 | 44.7% (active) |
| CC(=O)N1CCCc2cc(S(=O)(=O)N3CCCC(C(=O)N4CCN(c5cccc(Cl)c5)CC4)C3)ccc21 (stereo unspecified) | 35.7% (active) |
| Cc1ccc(OCC(=O)NC(C)c2ccccc2)cc1C (stereo unspecified) | 5.96% (inactive) |
| CC(=O)Nc1ccc(OCC(O)CN2CCN(c3ccccc3Cl)CC2)cc1 (stereo unspecified) | 13% (inactive) |
| O=C(NCCCN1CCN(c2ccc(F)cc2)CC1)Nc1ccc([N+](=O)[O-])cc1 | 25.5% (active) |
| c1ccc2c(c1)CSc1sccc1C2=C1CCNCC1 | 24.5% (active) |
| O=C(NCC(=O)N(c1ccccc1)C(C(=O)NCC1CCCO1)c1ccccc1)c1cccs1 (stereo unspecified) | -0.97% (inactive) |
| CC1CN(C(=O)CCC(=O)NCc2cccnc2)c2ccccc2O1 (stereo unspecified) | 6.78% (inactive) |
| c1ccc(-c2cc(-c3nnc4sc(-c5ccccn5)nn34)[nH]n2)cc1 | -17.3% (inactive) |
| COc1ccc(C2(C)NC(=O)N(CC(=O)c3ccc4c(c3)OCO4)C2=O)cc1 (stereo unspecified) | 0.08% (inactive) |
| O=C(Nc1ccccc1Cl)/C(Cl)=C(\Cl)S(=O)c1ccccc1 (stereo unspecified) | 23.4% (active) |
| COc1ccccc1/C=N\Nc1cc(C)nc(-n2nc(C)cc2C)n1 | -14.4% (inactive) |
| COc1cccc(OC)c1C(=O)NC(=S)Nc1ccc(N2CCOCC2)c(Cl)c1 | -6.83% (inactive) |
| COc1ccccc1-n1c(SCC(=O)Nc2cccc(C(=O)O)c2)nnc1-c1ccccc1O | -17.1% (inactive) |
